PubChem BioAssay (EPA / NIEHS)
Calls of active or inactive are those of the source. Rule for the calls: active = hit-call score of the fitted dose curve at least 0.9, where 1 is the maximum; inactive = score below 0.9.

Key:
Conditions in all cases: mRNA level, 48 h; actives raise or lower the signal
[1] = read-out: Cyclin Dependent Kinase Inhibitor 1A (CDKN1A), CDKN1A (gene 1026); assay: LTEA_HepaRG_CDKN1A: Life Technologies and Expression Analysis (LTEA) Assay for Cyclin Dependent Kinase Inhibitor 1A (CDKN1A) using HepaRG (AID 2283450)
Outline: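 Gain or loss of CDKN1A transcript is scored by bidirectional fitting against 0.5% DMSO vehicle. Human HepaRG cultures receive chemicals for 48 h across an 8-point series peaking at 100 uM; expression comes from qRT-PCR.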

[2] = read-out: Cyclin D1 (CCND1), CCND1 (gene 595); assay: LTEA_HepaRG_CCND1: Life Technologies and Expression Analysis (LTEA) Assay for Cyclin D1 (CCND1) using HepaRG (AID 2283451)
Outline: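 Expression change is measured by qRT-PCR in HepaRG cells after 48 h treatment across eight concentrations topping at 100 uM, with duplicate wells and DMSO (0.5%) serving as baseline for bidirectional fitting.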

[3] = read-out: catalase (CAT), CAT (gene 847); assay: LTEA_HepaRG_CAT: Life Technologies and Expression Analysis (LTEA) Assay for catalase (CAT) using HepaRG (AID 2283452);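 for AC50: TaqMan qRT-PCR signal normalized to ACTB GAPDH and POLR2A housekeeping genes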
Outline: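 HepaRG cells in serum-free induction medium, 0.5% DMSO vehicle, exposed 48 h in duplicate over 8 half-log concentrations from 100 uM. CAT mRNA measured by qRT-PCR, normalized to ACTB, GAPDH, POLR2A; bidirectional fit versus DMSO.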

[4] = read-out: flavin-containing dimethylaniline monooxygenases 3 (FMO3), FMO3 (gene 2328); assay: LTEA_HepaRG_FMO3: Life Technologies and Expression Analysis (LTEA) Assay for flavin-containing dimethylaniline monooxygenases 3 (FMO3) using HepaRG (AID 2283453)
Outline: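 Differentiated HepaRG cells in serum-free induction medium, exposed 48 h in duplicate to 8 half-log concentrations up to 100 uM in 0.5% DMSO. FMO3 mRNA by qRT-PCR, normalized to ACTB, GAPDH, POLR2A; bidirectional fit vs DMSO.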

[5] = read-out: Cytochrome P450 (CYP1A1), CYP1A1 (gene 1543); assay: LTEA_HepaRG_CYP1A1: Life Technologies and Expression Analysis (LTEA) Assay for Cytochrome P450 (CYP1A1) using HepaRG (AID 2283454)
Outline: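 Using HepaRG cultures with 0.5% DMSO as vehicle, eight-concentration exposures (max 100 uM) lasted 48 h. Transcript levels were measured by TaqMan qRT-PCR and normalized to ACTB, GAPDH and POLR2A.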

[6] = read-out: CFLAR gene, CFLAR (gene 8837); assay: LTEA_HepaRG_CFLAR: Life Technologies and Expression Analysis (LTEA) Assay for CFLAR gene using HepaRG (AID 2283455)
Outline: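 Differentiated HepaRG cells in serum-free induction medium were exposed 48 h in duplicate to eight half-log concentrations up to 100 uM in 0.5% DMSO; mRNA measured by TaqMan qRT-PCR, normalized to ACTB, GAPDH, POLR2A; bidirectional fitting versus DMSO.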

[7] = read-out: Forkhead box O1 (FOXO1), FOXO1 (gene 2308); assay: LTEA_HepaRG_FOXO1: Life Technologies and Expression Analysis (LTEA) Assay for Forkhead box O1 (FOXO1) using HepaRG (AID 2283456)
Outline: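 Differentiated HepaRG cells, in serum-free induction medium with 0.5% DMSO, exposed 48 h in duplicate to 8-point half-log series from 100 uM. FOXO1 mRNA measured by TaqMan qRT-PCR, normalized to ACTB, GAPDH, POLR2A; bidirectional fit versus DMSO.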

[8] = read-out: growth arrest and DNA damage 45 (GADD45A), GADD45A (gene 1647); assay: LTEA_HepaRG_GADD45A: Life Technologies and Expression Analysis (LTEA) Assay for growth arrest and DNA damage 45 (GADD45A) using HepaRG (AID 2283458)
Outline: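 Differentiated HepaRG cells exposed 48 h in serum-free induction medium to 8 concentrations, top 100 uM in half-log steps, 0.5% DMSO. GADD45A mRNA quantified by qRT-PCR, normalized to ACTB, GAPDH and POLR2A; bidirectional fit versus DMSO.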

[9] = read-out: Forkhead box O3 (FOXO3), FOXO3 (gene 2309); assay: LTEA_HepaRG_FOXO3: Life Technologies and Expression Analysis (LTEA) Assay for Forkhead box O3 (FOXO3) using HepaRG (AID 2283459)
Outline: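 Differentiated human HepaRG cells, 48 h post-plating, exposed in duplicate for 48 h in serum-free induction medium; 8-point half-log series from 100 uM in 0.5% DMSO. FOXO3 mRNA by TaqMan qRT-PCR, normalized to ACTB/GAPDH/POLR2A; bidirectional fit versus DMSO.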

[10] = read-out: ABC Transporter (ABCB1), ABCB1 (gene 5243); assay: LTEA_HepaRG_ABCB1: Life Technologies and Expression Analysis (LTEA) Assay for ABC Transporter (ABCB1) using HepaRG (AID 2283460)
Outline: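 HepaRG cells exposed in duplicate for 48 h in serum-free induction medium to eight half-log concentrations up to 100 uM in 0.5% DMSO. ABCB1 mRNA quantified by qRT-PCR, normalised to ACTB, GAPDH and POLR2A; fitted bidirectionally versus DMSO.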

[11] = read-out: growth arrest and DNA damage 45 (GADD45B), GADD45B (gene 4616); assay: LTEA_HepaRG_GADD45B: Life Technologies and Expression Analysis (LTEA) Assay for growth arrest and DNA damage 45 (GADD45B) using HepaRG (AID 2283461)
Outline: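 Human HepaRG monolayers receive chemicals for 48 h at eight half-log concentrations, highest 100 uM, in 0.5% DMSO. Expression is measured by TaqMan qRT-PCR and normalized to ACTB, GAPDH and POLR2A.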

[12] = read-out: ABC Transporter (ABCC3), ABCC3 (gene 8714); assay: LTEA_HepaRG_ABCC3: Life Technologies and Expression Analysis (LTEA) Assay for ABC Transporter (ABCC3) using HepaRG (AID 2283462)
Outline: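 Transcriptional change of ABCC3 in HepaRG after 48 h treatment, determined by qRT-PCR normalized to endogenous controls. Concentrations spanned eight half-log steps to 100 uM in 0.5% DMSO.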

[13] = read-out: ABC Transporter (ABCB11), ABCB11 (gene 8647); assay: LTEA_HepaRG_ABCB11: Life Technologies and Expression Analysis (LTEA) Assay for ABC Transporter (ABCB11) using HepaRG (AID 2283463)
Outline: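 Differentiated human HepaRG cells in serum-free induction medium, dosed in duplicate for 48 h. Eight-point half-log series from 100 uM in 0.5% DMSO; ABCB11 mRNA by qRT-PCR, normalized to ACTB, GAPDH, POLR2A, fitted bidirectionally versus DMSO.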

[14] = read-out: ABC Transporter (ABCC2), ABCC2 (gene 1244); assay: LTEA_HepaRG_ABCC2: Life Technologies and Expression Analysis (LTEA) Assay for ABC Transporter (ABCC2) using HepaRG (AID 2283464)
Outline: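 After plating and 48 h culture, HepaRG medium is replaced with serum-free induction medium and chemicals are added (8 concentrations, max 100 uM, 0.5% DMSO) for 48 h. Total RNA then undergoes qRT-PCR for ABCC2 with housekeeping normalization.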

[15] = read-out: Broad substrate specificity ATP-binding cassette transporter ABCG2 (Homo sapiens) (UniProt Q9UNQ0); assay: LTEA_HepaRG_ABCG2: Life Technologies and Expression Analysis (LTEA) Assay for ABC Transporter (ABCG2) using HepaRG (AID 2283465)
Outline: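 Differentiated HepaRG cells were exposed for 48 h in serum-free induction medium to 8 half-log concentrations, top 100 uM, in 0.5% DMSO. ABCG2 mRNA was measured by qRT-PCR, normalized to ACTB, GAPDH and POLR2A, with bidirectional fitting versus DMSO.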

[16] = read-out: ATP-citrate lyase (ACLY), ACLY (gene 47); assay: LTEA_HepaRG_ACLY: Life Technologies and Expression Analysis (LTEA) Assay for ATP-citrate lyase (ACLY) using HepaRG (AID 2283466)
Outline: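 Differentiated HepaRG cells exposed 48 h in serum-free induction medium to eight half-log concentrations up to 100 uM in 0.5% DMSO, duplicates. Transcript measured by Fluidigm TaqMan qRT-PCR, normalized to ACTB, GAPDH, POLR2A; bidirectional fit versus DMSO.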

[17] = read-out: Peroxisomal acyl-coenzyme A oxidase 1 (ACOX1) gene, ACOX1 (gene 51); assay: LTEA_HepaRG_ACOX1: Life Technologies and Expression Analysis (LTEA) Assay for Peroxisomal acyl-coenzyme A oxidase 1 (ACOX1) gene using HepaRG (AID 2283467)
Outline: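 HepaRG cells, plated 48 h then switched to serum-free induction medium, were exposed in duplicate for 48 h to 8-point half-log concentrations up to 100 uM in 0.5% DMSO. ACOX1 mRNA was measured by qRT-PCR, normalized to ACTB/GAPDH/POLR2A, and fitted bidirectionally versus DMSO.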

[18] = read-out: Alkaline Phosphatase, Placental (ALPP) gene, ALPP (gene 250); assay: LTEA_HepaRG_ALPP: Life Technologies and Expression Analysis (LTEA) Assay for Alkaline Phosphatase, Placental (ALPP) gene using HepaRG (AID 2283468)
Outline: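 Using human liver HepaRG cells, chemicals are tested in duplicate over 48 h at half-log concentrations topping at 100 uM; phenobarbital 1 mM serves as induction control. ALPP mRNA change by qRT-PCR, bidirectional fit against vehicle.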

[19] = read-out: Cyclin D2 (CCND2), CCND2 (gene 894); assay: LTEA_HepaRG_CCND2: Life Technologies and Expression Analysis (LTEA) Assay for Cyclin D2 (CCND2) using HepaRG (AID 2283449);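 note: CCND2 transcript measured by TaqMan qRT-PCR and normalised to three housekeeping genes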
Outline: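 Chemicals in 0.5% DMSO, eight half-log concentrations from 100 uM top, were applied in duplicate for 48 h to human HepaRG cells in serum-free induction medium. CCND2 mRNA by TaqMan qRT-PCR, normalised to ACTB/GAPDH/POLR2A; bidirectional fit versus DMSO.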

Measured: AC50

Broad substrate specificity ATP-binding cassette transporter ABCG2 (Homo sapiens), sequence (Q9UNQ0 whole entry, looked up): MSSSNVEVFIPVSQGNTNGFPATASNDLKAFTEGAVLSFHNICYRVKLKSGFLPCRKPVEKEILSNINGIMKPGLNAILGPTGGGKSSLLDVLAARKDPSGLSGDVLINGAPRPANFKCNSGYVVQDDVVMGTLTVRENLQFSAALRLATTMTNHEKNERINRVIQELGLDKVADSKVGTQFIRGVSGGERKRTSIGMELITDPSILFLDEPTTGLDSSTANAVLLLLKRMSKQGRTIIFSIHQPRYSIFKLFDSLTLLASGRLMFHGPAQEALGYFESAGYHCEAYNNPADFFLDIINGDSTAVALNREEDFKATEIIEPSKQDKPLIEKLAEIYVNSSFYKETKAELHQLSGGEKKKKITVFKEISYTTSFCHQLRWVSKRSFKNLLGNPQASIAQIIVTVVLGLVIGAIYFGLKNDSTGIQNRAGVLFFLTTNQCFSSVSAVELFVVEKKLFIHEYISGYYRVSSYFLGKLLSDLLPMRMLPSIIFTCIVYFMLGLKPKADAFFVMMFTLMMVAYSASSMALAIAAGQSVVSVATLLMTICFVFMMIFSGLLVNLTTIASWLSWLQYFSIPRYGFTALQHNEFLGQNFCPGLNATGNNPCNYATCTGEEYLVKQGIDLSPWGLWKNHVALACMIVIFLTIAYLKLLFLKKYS

CCCN(CC)CC1COC2(CCC(C(C)(C)C)CC2)O1 (configuration not stated)
active: [5] 50 µM
not listed: [19]
inactive: all other assays above

CS(=O)(=O)c1cc(C(F)(F)F)ccc1C(=O)c1cnoc1C1CC1
active: [5] 78 µM
not listed: [6] | [16]
inactive: all other assays above

CC(C)(C)C(=O)C(Oc1ccc(Cl)cc1)n1cncn1 (configuration not stated)
active: [5] 37 µM | [10] 7.7 µM | [14] 16.8 µM
not listed: [16] | [18]
inactive: all other assays above

COC(=O)NS(=O)(=O)c1ccc(N)cc1
not listed: [19]
inactive: all other assays above

CCCC(=NOCC)C1=C(O)CC(CC(C)SCC)CC1=O (configuration not stated)
active: [5] 73.9 µM
not listed: [6] | [18]
inactive: all other assays above

CC1(C)C(C=C(Cl)Cl)C1C(=O)OC(C#N)c1cccc(Oc2ccccc2)c1 (configuration not stated)
active: [5] 28.8 µM | [10] 50 µM | [15] 10.8 µM
inactive: all other assays above

CO/N=C(/C1=NOCCO1)c1ccccc1Oc1ncnc(Oc2ccccc2Cl)c1F
active: [1] 28.5 µM | [3] 19.7 µM | [4] 24.9 µM | [5] 33 µM | [7] 10 µM | [8] 29.6 µM | [11] 29.7 µM | [12] 6.69 µM | [13] 29.2 µM | [14] 50 µM | [15] 8.72 µM | [16] 12.5 µM | [17] 15.4 µM | [18] 5.39 µM
inactive: [2] | [6] | [9] | [10]

Nc1c(Cl)c(F)nc(OCC(=O)O)c1Cl
not listed: [6] | [19]
inactive: all other assays above

CCOC(=O)C(C)OC(=O)c1cc(Oc2ccc(C(F)(F)F)cc2Cl)ccc1[N+](=O)[O-] (configuration not stated)
active: [5] 50 µM | [8] 50 µM | [11] 32.2 µM | [14] 21.9 µM | [15] 19.2 µM | [17] 2.11 µM
not listed: [6] | [16] | [19]
inactive: all other assays above

COP(=S)(OC)Oc1ccc([N+](=O)[O-])c(C)c1
active: [5] 50 µM
not listed: [6] | [16] | [18] | [19]
inactive: all other assays above

CC(C)Nc1nc(Cl)nc(NC(C)C)n1
active: [3] 16.8 µM | [5] 41.2 µM | [10] 19.8 µM | [13] 73.3 µM | [14] 9.77 µM
not listed: [6] | [19]
inactive: all other assays above

O=C(Nc1ccccc1-c1ccc(Cl)cc1)c1cccnc1Cl
active: [5] 52.5 µM | [13] 0.921 µM
not listed: [6] | [18] | [19]
inactive: all other assays above

CC(C)C1(C)N=C(c2ncccc2C(=O)O)NC1=O (configuration not stated)
not listed: [6] | [16] | [19]
inactive: all other assays above

CNC(=O)N(C)c1nnc(C(C)(C)C)s1
active: [5] 42.9 µM
not listed: [6] | [16] | [19]
inactive: all other assays above
